This experiment has as its system VDR:RXRa (NR concentration 270 nM, RXRa partner concentration 90 nM). The experiment can be described thus: PBM binding z-score (relative to random genomic background probes); higher = stronger binding; sequences stand for … in GC…GCGATTGACAGCGTAGAATGAAGG
The protocol:
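Protein-binding microarray (Agilent 4x180K custom design, double-stranded 60-nt probes: 5' GC cap, 34-nt variable region, 24-nt constant primer region; full probe sequence given). Purified or IVT nuclear receptor:RXRα heterodimers (3:1 NR:RXRα, mostly 270:90 nM) or homodimers were incubated for 1 h in PBS with 2% milk and no ligand, then detected with Alexa488 antibodies. Fluorescence from o1-orientation probes (~5 replicates averaged) was converted to z-scores against 500 random hg19 background probes. Variable regions are seed direct-repeat (DR0–DR5) sites, all their single-nucleotide variants and half-site ablations.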
For TCTATTAGTTGAAGGGTAACCGACGAGTCCGTTT, the PBM binding z-score was found to be 1.2. With CAAACTAGGTCACATAGGTCAAAGTCCGTGCGTA the figure was 6.27; with TCTGCTAGGTCAACGATGGTCAGCTCATCTGCTA, 1.65.

Turning to GCGACTGGGTCAAAGCAGGTTACCATAAGGTTGG, the PBM binding z-score is 3.06. On to CCGAGTACGTTATGGGGCATTCAGGCAACGGTGA, for which the PBM binding z-score came out at 0.216. With AGTCAAAGTTCAGTACGAGGTAACGTAAAGCACG the figure was 2.89. Next, ACTTACGGGTCAACGAGGTTATATCACGCGTATA: 7.44; GCGACTGGGGCATCGGCAGGTTACCATAACTTAA: -0.199. Next, TCAGACAGGTGAAGGTAAATCAGGTACGCAGTCG: 1.2. CGTCAAACTTCAAGGTAACGTAACAGAAAGCAGC gave a PBM binding z-score of 0.0642.

Consider CCTTACGGGTCACTCCTGGTTATAGCATCGGAGT, for which the PBM binding z-score came to 2.79. TAGCCTAGGTCATGCGTGCCAGTATAGTGTCGGC gave a PBM binding z-score of 2.31. With ACTTACGGGTCAACGAGGATATAGCACGCGTATA the figure was 6.51; with TTACCATGGTGAAAGGTCGTTGATGCACGCCTTG, 2.11; with ATACCAAGGTGATCGTGCGGTCGTTGATACTAAC, 0.18. With CGTCCAAGGTCAGTGCTAGGTCAGTGAAAGCATT the figure was 3.71; with ATCTCTAGGTAAAGATAGGTCAGTGAATGCAAAT, 1.13.

In the case of GCTTGCGGGTCAAAGGTTATAGCATGAATAGAAT, the PBM binding z-score came to 5.03. CCGACCGGGGCATAAGGTTACCATAAGCCAGCCC had a PBM binding z-score of 0.666. Next, CATCGGAGGACAACAGGAGGTCAGAGCTGCCAGA: 2.21. With TGAATGAGGTTAAAAGATCAGGGAACGTTGCAAA the figure was 1.45. Next, CGCCCAAGGTCAAGGTCAGTGAAAGAGACTCGAA: 4.61; TAGCCTAGGTCATGCCGGCCAGTATAGTGTCGGC: 1.95; TCTAGTTGGTCACGGAGGTCACGCACGACGGGTA: 5.99.

Take TCTTGTAGATCAGCAGGTTAAGCAAGCTGGCCAA: the PBM binding z-score came to 0.275.

CCTACTGGGCCCAGGTCATTGATCAGTCAAAGCA: the PBM binding z-score is 1.7.

Turning to ACCTCTAGGTAACAAGTTCAGTGAAAGAGAGGAC, the PBM binding z-score was 1.59.

In the case of ACAGACAGGTGATTGAAGGTAACTCAGCTGGACG, the PBM binding z-score was -0.21. Take TTACCAAGGTGAAGGTCGTTTATCCCTCTGTAGA: the PBM binding z-score is 1.66. For ATACCAAGGTGATAGTGAGGTCGTTGATACTAAC, the PBM binding z-score turned out to be 3.69. Turning to ATCTCTAGGTAAAACTTCAGTGAATCCCGAGGAT, the PBM binding z-score was -0.0846. In the case of TCTATAAGTTGATTAGGGCAACCGAAACAGCGGA, the PBM binding z-score was found to be 0.463. With TCATATAGGTAAACAGGTGAAAGTTCGTAAGTTA, the PBM binding z-score amounted to 1.98. Turning to AGAATGAGGTTATGATCAGGGAAACAGAATACAT, the PBM binding z-score turned out to be 1.11. Turning to ATACCAAGGTGATCGTGAGGACGTTGATACTAAC, the PBM binding z-score was found to be 0.664. Regarding CCTAGTTGGTCCAGGTCACACACGCTATAGGTAC, the PBM binding z-score amounted to 2.54.

Turning to GCTCGAAGGACAAGGTCAGAGCTTTGTCCGTAGA, the PBM binding z-score worked out at 1.31.

Take TCGAGTAGGTTACCAATCGGGCATTCAGCTTTCT: the PBM binding z-score is -0.344. On to TGTCAAAGTTCAAAGGTAATGTAAGTATCCACAC, for which the PBM binding z-score is 4.69. Sequence GGAACGAGGGCAAGTTGGTAGCAGAGTTTGATGG had a PBM binding z-score of 1.03.

The record behind these values is the supplement of paper PMC6555819.
